Assay results taken from PubChem BioAssay AID1159580 (chemical genetic matrix, 2015).
The campaign covered roughly 5,500 compounds. About 2,000 (36%) were called active. Roughly 18% stayed inconclusive and do not appear here. No stated cut-off is given here; in the data, active means normalized growth mostly below about 0.91 (no sharp cut-off); inconclusive means no clear call, values can overlap the other calls; inactive means mostly above about 0.92. This is one part of the list.

Test: chemical genetic growth profiling, strain panel (AID 1159580);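 further: tested at 20 µM; growth read once vehicle control cultures reached saturation at 30 °C; 1 = growth at the plate median or of vehicle wells; lower values mean less growth of the strain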
Conditions: S. cerevisiae deletion strains, growth OD

Measured: normalized growth

Clc1ccc(C(c2ccc(Cl)cc2)C(Cl)(Cl)Cl)cc1
inactive: locus YAL013W, strain DEP1, hits give low values 1 | locus YAL021C, strain ccr4, hits give low values 1.01 | locus YAL026C, strain drs2, hits give low values 1.01 | locus YAL030W, strain snc1, hits give low values 1 | locus YBL061C, strain skt5, hits give low values 1.01 | locus YBR009C, strain hhf1, hits give low values 0.998 | locus YBR021W, strain FUR4, hits give low values 0.999 | locus YBR023C, strain chs3, hits give low values 1.01 | locus YBR171W, strain sec66, hits give low values 1.01 | locus YBR229C, strain ROT2, hits give low values 1.02 | locus YBR231C, strain swc5, hits give low values 1.01 | locus YBR279W, strain paf1, hits give low values 1.01 | locus YCL011C, strain gbp2, hits give low values 1.01 | locus YCL016C, strain dcc1, hits give low values 1.01 | locus YCL029C, strain bik1, hits give low values 1.01 | locus YCL061C, strain MRC1, hits give low values 1.01 | locus YCL069W, strain vba3, hits give low values 0.999 | locus YCR088W, strain abp1, hits give low values 1.01 | locus YDL005C, strain med2, hits give low values 1 | locus YDL035C, strain GPR1, hits give low values 0.983 | locus YDL040C, strain nat1, hits give low values 1.01 | locus YDL074C, strain BRE1, hits give low values 1.02 | locus YDL101C, strain DUN1, hits give low values 1.02 | locus YDL134C, strain PPH21, hits give low values 1.02 | locus YDL185W, strain tfp1, hits give low values 0.999 | locus YDL192W, strain arf1, hits give low values 1 | locus YDR001C, strain nth1, hits give low values 1.01 | locus YDR069C, strain doa4, hits give low values 0.992 | locus YDR101C, strain arx1, hits give low values 0.993 | locus YDR137W, strain rgp1, hits give low values 1.01 | locus YDR150W, strain NUM1, hits give low values 1.03 | locus YDR159W, strain sac3, hits give low values 1.01 | locus YDR162C, strain NBP2, hits give low values 1.01 | locus YDR195W, strain ref2 1.04 | locus YDR297W, strain sur2, hits give low values 1.01 | locus YDR318W, strain mcm21, hits give low values 0.999 | locus YDR334W, strain swr1, hits give low values 1.02 | locus YDR335W, strain msn5, hits give low values 1.01 | locus YDR388W, hits give low values 0.993 | locus YDR392W, strain spt3, hits give low values 0.977 | locus YDR502C, strain sam2, hits give low values 0.999 | locus YEL003W, strain gim4, hits give low values 1.01 | locus YEL037C, strain rad23, hits give low values 1.01 | locus YEL061C, strain CIN8 (second series), hits give low values 1.01 | locus YEL061C, strain CIN8, hits give low values 1.02 | locus YER015W, strain faa2, hits give low values 1.01 | locus YER016W, strain bim1, hits give low values 1 | locus YER110C, hits give low values 0.997 | locus YER111C, strain swi4, hits give low values 1.01 | locus YER155C, strain BEM2 (second series), hits give low values 1 | locus YER155C, strain BEM2, hits give low values 1.02 | locus YER167W, strain BCK2, hits give low values 1.01 | locus YFR010W, strain ubp6, hits give low values 1.01 | locus YGL078C, strain dbp3, hits give low values 1 | locus YGL086W, strain mad1, hits give low values 1.01 | locus YGL167C, strain pmr1, hits give low values 1.01 | locus YGL173C, strain kem1, hits give low values 0.995 | locus YGL227W, strain vid30, hits give low values 1.01 | locus YGL240W, strain doc1, hits give low values 0.997 | locus YGL248W, strain PDE1, hits give low values 1.02 | locus YGL253W, strain hxk2, hits give low values 1 | locus YGR078C, strain PAC10, hits give low values 1.01 | locus YGR135W, strain pre9, hits give low values 1 | locus YGR229C, strain SMI1, hits give low values 0.997 | locus YGR252W, strain gcn5, hits give low values 0.916 | locus YHR013C, strain ard1, hits give low values 1.03 | locus YHR027C, strain rpn1, hits give low values 1 | locus YHR030C, strain SLT2, hits give low values 1.03 | locus YHR079C, strain IRE1 (second series), hits give low values 0.999 | locus YHR094C, strain hxt1, hits give low values 1 | locus YHR129C, strain ARP1, hits give low values 1.03 | locus YHR142W, strain chs7, hits give low values 1.01 | locus YHR200W, strain rpn10, hits give low values 0.991 | locus YIL066C, strain RNR3, hits give low values 1.01 | locus YIL073C, strain SPO22, hits give low values 0.972 | locus YIL125W, strain kgd1, hits give low values 1 | locus YIR030C, strain dcg1, hits give low values 0.993 | locus YJL092W, strain hpr5, hits give low values 1 | locus YJL095W, strain BCK1 (second series), hits give low values 1.01 | locus YJL095W, strain BCK1, hits give low values 1.02 | locus YJL115W, strain asf1, hits give low values 1.02 | locus YJL129C, strain trk1, hits give low values 0.993 | locus YJL134W, strain LCB3, hits give low values 1.02 | locus YJL154C, strain vps35, hits give low values 1.02 | locus YJL164C, strain tpk1, hits give low values 1.01 | locus YJL166W, strain qcr8, hits give low values 1 | locus YJL168C, strain set2, hits give low values 1.01 | locus YJL187C, strain SWE1 (second series), hits give low values 1.02 | locus YJL187C, strain SWE1, hits give low values 1.01
